Source: PubChem BioAssay (Tox21)
Values joined by “and” are separate entries in the source; they are usually repeats but may differ in a detail not shown here. Equal entries are not always repeated. Inconclusive results are not listed. Entries that show only a call come without a potency. More than one record can exist for a structure, and the calls need not agree. Active and inactive are the calls of the source. Unless noted, calls follow the shape of the dose curve; as a rule, active = well fitted curve in the direction sought with a large enough effect in the repeat runs; inconclusive = weak or mixed curves; inactive = no such curve, though single readings can be large; an effect the other way counts as inactive or inconclusive.

Assays:
[1] = qHTS assay for identifying genotoxic compounds that show differential cytotoxicity against isogenic chicken DT40 cell lines with known DNA damage response pathways - wild type cell line (AID 743012); also: nearly all actives have a fitted effect of over 60% in size; also: potency is read from the fitted curve at half-maximal effect
Outline: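 Endpoint: CellTiter-Glo luminescence, 30 min RT. Cells: wild type DT40, 300/well. Exposure: compounds in DMSO, 40 h, 37 C/5% CO2, after ~0.5 h pre-incubation.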

[2] = qHTS assay for identifying genotoxic compounds that show differential cytotoxicity against isogenic chicken DT40 cell lines with known DNA damage response pathways - Rev3 mutant cell line (AID 743014); also: nearly all actives have a fitted effect of over 55% in size; also: potency is read from the fitted curve at half-maximal effect
[3] = qHTS assay for identifying genotoxic compounds that show differential cytotoxicity against isogenic chicken DT40 cell lines with known DNA damage response pathways - Rad54/Ku70 mutant cell line (AID 743015); also: nearly all actives have a fitted effect of over 60% in size; also: potency is read from the fitted curve at half-maximal effect
[4] = qHTS assay to identify small molecule antagonists of the androgen receptor (AR) signaling pathway - cell viability counter screen (AID 743033; also: nearly all actives have a fitted effect of over 45% in size; also: potency is read from the fitted curve at half-maximal effect)
[5] = qHTS assay to identify small molecule antagonists of the androgen receptor (AR) signaling pathway using the MDA cell line - cell viability counter screen (AID 743041; also: nearly all actives have a fitted effect of over 45% in size)
Outline: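 Using the breast carcinoma line MDA-kb2 AR-luc, test chemicals were co-incubated with R1881 for 16 h; CellTiter-Fluor reagent, added at 15.5 h, provided a fluorescence measure of live cells.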

[6] = qHTS assay to identify small molecule antagonists of the thyroid receptor (TR) signaling pathway - cell viability counter screen (AID 743064); also: nearly all actives have a fitted effect of over 50% in size; also: potency is read from the fitted curve at half-maximal effect
Outline: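 GH3.TRE-Luc cells, 4 h pre-plating; cpd + T3 1 nM final; 37 °C 23.5 h; CellTiter-Fluor 30 min; fluorescence read.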

[7] = qHTS assay to identify small molecule antagonists of the thyroid receptor (TR) signaling pathway (AID 743065); also: nearly all actives have a fitted effect of over 55% in size; also: potency is read from the fitted curve at half-maximal effect
Outline: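 Antagonism measured as loss of luciferase signal in GH3 cells stably carrying a TRE-luciferase reporter, co-treated with compound and T3 (1 nM final) for 23.5 h at 37 C. Viability was read in the same well by CellTiter-Fluor.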

[8] = test system: thyroid hormone receptor (rat, GH3 cells); test: qHTS assay to identify small molecule agonists of the thyroid receptor (TR) signaling pathway (AID 743066; calls by dose curve)
[9] = qHTS assay to identify small molecule antagonists of the estrogen receptor alpha (ER-alpha) signaling pathway - cell viability counter screen (AID 743074; calls by dose curve; also: nearly all actives have a fitted effect of over 45% in size; also: potency is read from the fitted curve at half-maximal effect)
[10] = target: Estrogen receptor (Homo sapiens) (UniProt P03372); test: qHTS assay to identify small molecule agonists of the estrogen receptor alpha (ER-alpha) signaling pathway (AID 743075; calls by dose curve)
Chain of Estrogen receptor (Homo sapiens) (P03372 whole entry, looked up): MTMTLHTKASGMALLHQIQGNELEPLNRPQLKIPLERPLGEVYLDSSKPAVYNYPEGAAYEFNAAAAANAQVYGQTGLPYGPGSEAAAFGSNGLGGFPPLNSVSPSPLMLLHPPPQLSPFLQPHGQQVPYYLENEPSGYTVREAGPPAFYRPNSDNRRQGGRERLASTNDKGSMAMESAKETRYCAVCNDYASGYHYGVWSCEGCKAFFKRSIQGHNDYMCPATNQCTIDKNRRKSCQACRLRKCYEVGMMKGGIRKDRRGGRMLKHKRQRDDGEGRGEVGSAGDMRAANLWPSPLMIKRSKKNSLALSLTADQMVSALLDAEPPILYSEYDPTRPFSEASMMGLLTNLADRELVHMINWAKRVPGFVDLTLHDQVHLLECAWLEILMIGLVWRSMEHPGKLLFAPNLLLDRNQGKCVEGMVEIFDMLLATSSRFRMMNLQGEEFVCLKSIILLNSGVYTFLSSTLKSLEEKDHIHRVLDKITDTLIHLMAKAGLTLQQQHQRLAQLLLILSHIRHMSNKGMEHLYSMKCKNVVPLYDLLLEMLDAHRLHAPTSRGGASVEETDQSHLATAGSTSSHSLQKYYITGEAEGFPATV

[11] = qHTS assay to identify small molecule antagonists of the estrogen receptor alpha (ER-alpha) signaling pathway using the BG1 cell line (AID 743080; calls by dose curve;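 also: BG1 cells stimulated with 17beta-estradiol alongside compound; nearly all actives have a fitted effect of over 25% in size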; also: potency is read from the fitted curve at half-maximal effect)
Outline: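 Luciferase inhibition measured with ONE-Glo after 30 min at RT in BG1Luc4E2 cells given test compounds and 17beta-estradiol for 21.5 h at 37 C; CellTiter-Fluor viability read in the same wells beforehand.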

[12] = qHTS assay to identify small molecule antagonists of the estrogen receptor alpha (ER-alpha) signaling pathway using the BG1 cell line - cell viability counter screen (AID 743081);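 also: compound given together with 17beta-estradiol as the ER stimulus; nearly all actives have a fitted effect of over 45% in size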; also: potency is read from the fitted curve at half-maximal effect
Aromatase (Homo sapiens) = Aromatase (Homo sapiens) (UniProt P11511); test: qHTS assay to identify aromatase inhibitors (AID 743083); also: nearly all actives have a fitted effect of over 55% in size; also: potency is read from the fitted curve at half-maximal effect
Chain of Aromatase (Homo sapiens) (P11511 whole entry, looked up): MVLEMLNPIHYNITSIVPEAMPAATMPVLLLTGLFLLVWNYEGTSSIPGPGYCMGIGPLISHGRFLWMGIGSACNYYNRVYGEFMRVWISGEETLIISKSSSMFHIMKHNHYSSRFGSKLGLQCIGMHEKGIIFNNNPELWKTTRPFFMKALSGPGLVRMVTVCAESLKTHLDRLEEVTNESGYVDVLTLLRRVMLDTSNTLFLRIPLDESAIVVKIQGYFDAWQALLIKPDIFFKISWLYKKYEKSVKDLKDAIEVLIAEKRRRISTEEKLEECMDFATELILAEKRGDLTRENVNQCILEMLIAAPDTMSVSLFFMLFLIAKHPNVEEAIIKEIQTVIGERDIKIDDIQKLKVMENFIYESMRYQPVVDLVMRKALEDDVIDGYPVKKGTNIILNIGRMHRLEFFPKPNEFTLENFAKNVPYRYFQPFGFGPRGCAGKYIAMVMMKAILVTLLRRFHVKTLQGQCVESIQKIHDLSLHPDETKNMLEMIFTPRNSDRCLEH

[13] = target: Estrogen receptor (Homo sapiens) (UniProt P03372); test: qHTS assay to identify small molecule antagonists of the estrogen receptor alpha (ER-alpha) signaling pathway (AID 743069; active = well fitted curve in the direction sought with a large enough effect in the signal ratio in the repeat runs, not every such curve was filed as active; the % refers to the signal ratio; also: potency is read from the fitted curve at half-maximal effect)
Outline: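 Fluorescence intensity from a beta-lactamase FRET substrate served as the read-out. Cells: HEK293 with stably integrated ER-alpha-UAS-bla reporter. Agonist 17beta-estradiol was co-added with compounds; incubation 18 hr at 37C, substrate 2 hr at room temperature.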

[14] = target: Estrogen receptor (Homo sapiens) (UniProt P03372); test: qHTS assay to identify small molecule agonists of the estrogen receptor alpha (ER-alpha) signaling pathway using the BG1 cell line (AID 743079); also: nearly all actives have a fitted effect of over 20% in size; also: potency is read from the fitted curve at half-maximal effect

Question: Which Potency [1] does the source give for O=C(Nc1ccc(Br)cc1)c1cc(Br)cc(Br)c1O here?
Answer: 21.7 µM (active)

Question: What about the Potency [2] of the same compound?
Answer: inactive and 19.3 µM (active)

Question: What about the Potency [3] of the same compound?
Answer: inactive and 19.3 µM (active)

Question: What about the Potency [4] of the same compound?
Answer: inactive and 24.5 µM (active) and 9.77 µM (active)

Question: And the Potency [5]?
Answer: inactive

Question: And the Potency [6]?
Answer: 16.8 µM (active) and 5.43 µM (active) and 4.33 µM (active)

Question: What about the Potency [7] of the same compound?
Answer: 8.41 µM (active) and 2.16 µM (active) and 1.93 µM (active)

Question: What about the Potency [8] of the same compound?
Answer: inactive

Question: And the Potency [9]?
Answer: 6.01 µM (active) and 4.35 µM (active) and 2.19 µM (active)

Question: And the Potency [10]?
Answer: inactive

Question: And the Potency [11]?
Answer: 15.4 µM (active)

Question: What about the Potency [12] of the same compound?
Answer: inactive

Question: What about the Potency (Aromatase (Homo sapiens)) of the same compound?
Answer: inactive and 13.7 µM (active)

Question: For C=C(C)C(=O)OCC1CO1 (stereo unspecified), which Potency [1] is on record?
Answer: inactive

Question: And the Potency [2]?
Answer: inactive

Question: And the Potency [3]?
Answer: inactive

Question: And the Potency [4]?
Answer: inactive

Question: What about the Potency [5] of the same compound?
Answer: inactive

Question: What about the Potency [7] of the same compound?
Answer: inactive

Question: And the Potency [8]?
Answer: inactive

Question: And the Potency [13]?
Answer: inactive

Question: What about the Potency [9] of the same compound?
Answer: inactive

Question: What about the Potency [10] of the same compound?
Answer: inactive

Question: And the Potency [14]?
Answer: inactive

Question: What about the Potency [11] of the same compound?
Answer: inactive

Question: What about the Potency [12] of the same compound?
Answer: inactive

Question: What about the Potency (Aromatase (Homo sapiens)) of the same compound?
Answer: inactive

Question: What does the source list for N#CC(Br)Br?
Answer: Potency [1]: inactive; Potency [2]: inactive; Potency [3]: inactive; Potency [4]: inactive; Potency [5]: inactive; Potency [6]: inactive; Potency [7]: inactive; Potency [8]: inactive; Potency [13]: inactive; Potency [9]: inactive; Potency [10]: inactive; Potency [14]: inactive; Potency [11]: inactive; Potency [12]: inactive; Potency (Aromatase (Homo sapiens)): inactive

Question: Which Potency [1] does the source give for Cc1cc(C)cc(C)c1 here?
Answer: inactive

Question: What about the Potency [2] of the same compound?
Answer: inactive

Question: And the Potency [3]?
Answer: inactive

Question: What about the Potency [4] of the same compound?
Answer: inactive

Question: What about the Potency [5] of the same compound?
Answer: inactive

Question: What about the Potency [6] of the same compound?
Answer: inactive

Question: What about the Potency [7] of the same compound?
Answer: inactive

Question: And the Potency [8]?
Answer: inactive

Question: What about the Potency [9] of the same compound?
Answer: inactive

Question: And the Potency [12]?
Answer: inactive

Question: With CCC(C)c1cc([N+](=O)[O-])cc([N+](=O)[O-])c1O (stereo unspecified) as the compound, how does the Potency [1] read?
Answer: inactive and 27.3 µM (active)

Question: And the Potency [2]?
Answer: inactive and 30.6 µM (active)

Question: And the Potency [3]?
Answer: inactive and 27.3 µM (active)

Question: And the Potency [4]?
Answer: inactive and 19.5 µM (active)

Question: What about the Potency [6] of the same compound?
Answer: 27.3 µM (active)

Question: What about the Potency [8] of the same compound?
Answer: inactive

Question: What about the Potency [13] of the same compound?
Answer: inactive and 6.92 µM [inhibitor] (active)

Question: What about the Potency [9] of the same compound?
Answer: inactive

Question: And the Potency [10]?
Answer: inactive

Question: What about the Potency [14] of the same compound?
Answer: inactive

Question: And the Potency [11]?
Answer: inactive

Question: And the Potency [12]?
Answer: inactive and 4.86 µM (active)

Question: And the Potency (Aromatase (Homo sapiens))?
Answer: inactive and 30.6 µM (active)

Question: With NNC(N)=S as the compound, how does the Potency [1] read?
Answer: 28.4 µM (active)

Question: What about the Potency [2] of the same compound?
Answer: 20.1 µM (active)

Question: And the Potency [3]?
Answer: 28.4 µM (active)

Question: What about the Potency [4] of the same compound?
Answer: 14.3 µM (active)

Question: What about the Potency [7] of the same compound?
Answer: inactive

Question: And the Potency [8]?
Answer: inactive

Question: What about the Potency [13] of the same compound?
Answer: inactive

Question: What about the Potency [10] of the same compound?
Answer: inactive

Question: And the Potency [14]?
Answer: inactive

Question: What about the Potency [11] of the same compound?
Answer: inactive

Question: And the Potency [12]?
Answer: inactive

Question: And the Potency (Aromatase (Homo sapiens))?
Answer: 50.4 µM (active) and inactive

Question: Which results are given for O=P(Oc1ccccc1)(Oc1ccccc1)Oc1ccccc1?
Answer: Potency [1]: 54.2 µM (active) and 48.6 µM (active); Potency [2]: 60.8 µM (active) and 48.6 µM (active); Potency [3]: 38.4 µM (active) and 27.3 µM (active); Potency [4]: inactive; Potency [5]: inactive; Potency [7]: inactive; Potency [8]: inactive; Potency [13]: inactive; Potency [9]: inactive; Potency [10]: inactive; Potency [14]: 6.08 µM (active); Potency [11]: inactive; Potency [12]: inactive; Potency (Aromatase (Homo sapiens)): inactive
